Results from PubChem BioAssay (Tox21).
Values without a mark were called inactive. Results filed as inconclusive are left out. Entries that show only a call come without a potency. The source made the active and inactive calls. Unless noted, the call rests on the fitted dose curve.

Legend:
[1] = Nuclear factor erythroid 2-related factor 2/antioxidant responsive element (Nrf2/ARE) small molecule agonists: luciferase reporter gene qHTS assay in human keratinocytes (AID 1919969); further: nearly all actives have a fitted effect of over 35% in size
[2] = molecular target: Gonadotropin-releasing hormone receptor (Homo sapiens) (UniProt P30968); assay: Human gonadotropin-releasing hormone receptor (GnRHR) small molecule agonists, calcium flux assay in GnRHR-HEK293 cells (AID 1920063); further: nearly all actives have a fitted effect of over 35% in size
Gonadotropin-releasing hormone receptor (Homo sapiens), sequence (P30968 whole entry, looked up): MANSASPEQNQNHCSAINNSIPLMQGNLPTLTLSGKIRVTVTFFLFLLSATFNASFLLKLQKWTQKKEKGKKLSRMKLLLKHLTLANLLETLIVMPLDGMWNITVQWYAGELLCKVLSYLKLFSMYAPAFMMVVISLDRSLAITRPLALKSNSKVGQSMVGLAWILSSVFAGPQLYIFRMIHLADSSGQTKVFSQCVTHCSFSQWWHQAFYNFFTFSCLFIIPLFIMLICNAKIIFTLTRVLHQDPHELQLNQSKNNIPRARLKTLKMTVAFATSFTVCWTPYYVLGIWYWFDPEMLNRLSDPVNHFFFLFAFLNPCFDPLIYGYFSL
Summary of the method: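 Stable human GnRHR HEK293 line. 18 h plating, then calcium dye for 1 h at 37 C. Agonist-mode compound addition from DMSO stocks; fluorescence monitored 3 min.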

[3] = molecular target: KiSS-1 receptor (Homo sapiens) (UniProt Q969F8); assay: Human kisspeptin (KISS1R) small molecule agonists, calcium flux assay in KISS1R-HEK293 cells (AID 1920064; active means well fitted activation curve with a large enough effect in the repeat runs)
KiSS-1 receptor (Homo sapiens), sequence (Q969F8 whole entry, looked up): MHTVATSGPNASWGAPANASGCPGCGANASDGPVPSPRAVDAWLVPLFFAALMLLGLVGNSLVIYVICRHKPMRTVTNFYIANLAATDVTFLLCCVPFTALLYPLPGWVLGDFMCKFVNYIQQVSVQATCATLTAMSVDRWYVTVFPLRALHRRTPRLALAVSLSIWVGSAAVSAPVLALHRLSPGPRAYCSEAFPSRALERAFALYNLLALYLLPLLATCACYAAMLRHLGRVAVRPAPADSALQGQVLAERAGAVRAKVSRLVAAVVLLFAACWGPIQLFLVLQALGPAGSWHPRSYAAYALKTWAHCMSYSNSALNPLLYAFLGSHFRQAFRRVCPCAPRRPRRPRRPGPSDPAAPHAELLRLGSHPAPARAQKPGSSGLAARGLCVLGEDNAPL
Summary of the method: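 After overnight (18 h) culture at 37 C/5% CO2, human KISS1R-HEK293 cells received calcium dye for 1 h, then test compound; emission at 540 nm (excitation 480 nm) was tracked for 3 min.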

[4] = G protein-coupled receptor (GPCR) small molecule agonists, calcium flux assay: HEK293 wild type cell line counter screen (AID 1920065)
Summary of the method: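 Following 18 h incubation at 37 C/5% CO2, plates got calcium dye for 1 h; compounds, ATP or DMSO were then pinned in and fluorescence followed kinetically (480/540 nm).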

[5] = p53 small molecule agonists, cell-based qHTS assay with human liver microsomes (AID 1963577);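 further: p53 response element beta-lactamase reporter cells with liver microsomes plus NADPH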
Summary of the method: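 Reporter activation was measured by LiveBLAzer fluorescence intensity in p53RE-bla cells, which had been exposed to compounds for 16 h at 37 C alongside 0.5 mg/mL human liver microsomes and 0.5 mg/mL NADPH (final concentrations).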

[6] = p53 small molecule agonists, cell-based qHTS assay with rat liver microsomes (AID 1963578)
Summary of the method: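 Compound in DMSO added to p53RE-bla cells 5 h post-plating; rat microsomes/NADPH 0.5 mg/mL final; 16 h, 37 C; LiveBLAzer 2 h RT.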

[7] = p53 small molecule agonists, cell-based qHTS assay with human liver microsomes: qHTS cell viability counter screen (AID 1963579); further: nearly all actives have a fitted effect of over 45% in size
Summary of the method: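 HLM-supplemented (0.5 mg/mL final) and NADPH-supplemented (0.5 mg/mL final) p53RE-bla cultures, 4,000 cells per well, were dosed with compounds in DMSO for 16 h at 37 C; luminescent ATP detection (CellTiter-Glo, 30 min, room temperature) quantified surviving cells.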

[8] = p53 small molecule agonists, cell-based qHTS assay with rat liver microsomes: qHTS cell viability counter screen (AID 1963580); further: nearly all actives have a fitted effect of over 45% in size
Summary of the method: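 Luminescent ATP readout (CellTiter-Glo, 30 min at room temperature) reports viability of p53RE-bla HCT-116 cells after 16 h at 37 C with test compounds under metabolic activation by rat liver microsomes and NADPH at 0.5 mg/mL final each.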

[9] = p53 small molecule agonists, cell-based qHTS assay (AID 1963582; active means well fitted activation curve with a large enough effect in the signal ratio in the repeat runs, not every such curve was filed as active; the % refers to the signal ratio)
Summary of the method: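 Measured: fluorescence from cleaved LiveBLAzer substrate. System: p53RE-bla cells, 16 h compound treatment at 37 C, 2 h substrate step at room temperature.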

[10] = molecular target: 5-hydroxytryptamine receptor 2A (Homo sapiens) (UniProt P28223); assay: 5-hydroxytryptamine receptor 2A (HTR2A) small molecule antagonists, cell-based qHTS assay (AID 1963586); further: nearly all actives have a fitted effect of over 45% in size; further: potency means the concentration at half of the fitted maximal effect
5-hydroxytryptamine receptor 2A (Homo sapiens), sequence (P28223 whole entry, looked up): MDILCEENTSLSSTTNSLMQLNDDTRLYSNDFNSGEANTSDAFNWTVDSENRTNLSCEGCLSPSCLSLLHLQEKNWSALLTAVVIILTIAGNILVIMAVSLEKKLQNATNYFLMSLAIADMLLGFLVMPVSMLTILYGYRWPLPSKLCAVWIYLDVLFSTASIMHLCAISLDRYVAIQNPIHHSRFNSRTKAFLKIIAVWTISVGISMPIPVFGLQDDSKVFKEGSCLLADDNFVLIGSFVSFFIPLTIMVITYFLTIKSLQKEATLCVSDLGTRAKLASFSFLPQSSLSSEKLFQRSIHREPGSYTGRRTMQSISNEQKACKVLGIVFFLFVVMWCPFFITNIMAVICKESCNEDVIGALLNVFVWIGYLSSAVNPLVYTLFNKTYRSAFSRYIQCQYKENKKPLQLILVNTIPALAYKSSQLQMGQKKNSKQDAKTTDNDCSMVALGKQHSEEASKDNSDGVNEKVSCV
Summary of the method: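 CHO cells stably expressing human HTR2A were plated for 18 h at 37 C, then loaded with calcium dye for 1 h. Compounds were preincubated 5 min at room temperature before DOI (4 nM solution) was added. Kinetic fluorescence was read for 3 min.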

[11] = molecular target: 5-hydroxytryptamine receptor 2A (Homo sapiens) (UniProt P28223); assay: 5-hydroxytryptamine receptor 2A (HTR2A) small molecule agonists, cell-based qHTS assay (AID 1963587); further: nearly all actives have a fitted effect of over 30% in size; further: potency means the concentration at half of the fitted maximal effect
Summary of the method: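 HTR2A-CHO cells, plated 18 h at 37 C/5% CO2, dye-loaded 1 h at 37 C; compounds in DMSO added by pin tool (agonist mode). Intracellular calcium flux read as kinetic fluorescence on FDSS over 2 min at 1 s intervals.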

[12] = molecular target: Muscarinic acetylcholine receptor M1 (Homo sapiens) (UniProt P11229); assay: Cholinergic receptor muscarinic 1 (CHRM1) small molecule antagonists, cell-based qHTS assay (AID 1963588); further: nearly all actives have a fitted effect of over 40% in size; further: potency means the concentration at half of the fitted maximal effect
Muscarinic acetylcholine receptor M1 (Homo sapiens), sequence (P11229 whole entry, looked up): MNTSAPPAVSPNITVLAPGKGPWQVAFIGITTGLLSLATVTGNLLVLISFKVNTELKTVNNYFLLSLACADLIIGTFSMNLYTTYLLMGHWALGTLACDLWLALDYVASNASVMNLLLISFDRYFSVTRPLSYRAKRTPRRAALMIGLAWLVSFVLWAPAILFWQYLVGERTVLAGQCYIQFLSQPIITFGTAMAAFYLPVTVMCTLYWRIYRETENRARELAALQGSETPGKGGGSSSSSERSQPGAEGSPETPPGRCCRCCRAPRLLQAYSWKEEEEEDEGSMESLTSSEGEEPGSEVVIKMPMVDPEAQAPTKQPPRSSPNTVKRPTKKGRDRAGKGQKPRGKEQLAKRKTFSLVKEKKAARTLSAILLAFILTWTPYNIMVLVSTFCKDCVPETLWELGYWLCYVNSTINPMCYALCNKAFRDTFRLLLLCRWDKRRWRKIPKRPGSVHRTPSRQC
Summary of the method: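 Compounds were tested at 15 concentrations in three independent runs. Dye-loaded CHRM1-CHO cells were exposed 5 min at room temperature before stimulation by acetylcholine added at 50nM. Intracellular calcium was read kinetically on FDSS for 3 min.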

[13] = molecular target: Muscarinic acetylcholine receptor M1 (Homo sapiens) (UniProt P11229); assay: Cholinergic receptor muscarinic 1 (CHRM1) small molecule agonists, cell-based qHTS assay (AID 1963589); further: nearly all actives have a fitted effect of over 35% in size
Summary of the method: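 Kinetic fluorescence (1 s intervals) of calcium-sensitive dye in human M1 CHO cells after compound addition; cells pre-incubated 18 h at 37 C/5% CO2 and dye-loaded 1 h.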

[14] = cAMP Responsive Elements (CRE) small molecule agonists, cell-based qHTS assay (AID 1963590)
Summary of the method: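 Test agents in DMSO were incubated 3 h at 37 C/5% CO2 with CRE-bla HEK 293T cells seeded 18 h earlier; LiveBLAzer B/G FRET substrate was added and read after 2 h at room temperature.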

[15] = cAMP Responsive Elements (CRE) small molecule antagonists, cell-based qHTS assay (AID 1963591; active means well fitted inhibition curve with a large enough effect in the signal ratio in the repeat runs, not every such curve was filed as active; the % refers to the signal ratio)
Summary of the method: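 Reporter line CRE-bla HEK 293T in dialyzed-FBS DMEM; cells preincubated 18 h, treated 3 h with compound plus NKH477 (0.25 uM final); LiveBLAzer FRET, 2 h RT.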

[16] = molecular target: Beta-2 adrenergic receptor (Homo sapiens) (UniProt P07550); assay: Adrenergic beta2 receptor (ADRB2) small molecule antagonists, cell-based qHTS assay (AID 1963592); further: series mostly up to about 92 µM; nearly all actives have a fitted effect of over 50% in size
Beta-2 adrenergic receptor (Homo sapiens), sequence (P07550 whole entry, looked up): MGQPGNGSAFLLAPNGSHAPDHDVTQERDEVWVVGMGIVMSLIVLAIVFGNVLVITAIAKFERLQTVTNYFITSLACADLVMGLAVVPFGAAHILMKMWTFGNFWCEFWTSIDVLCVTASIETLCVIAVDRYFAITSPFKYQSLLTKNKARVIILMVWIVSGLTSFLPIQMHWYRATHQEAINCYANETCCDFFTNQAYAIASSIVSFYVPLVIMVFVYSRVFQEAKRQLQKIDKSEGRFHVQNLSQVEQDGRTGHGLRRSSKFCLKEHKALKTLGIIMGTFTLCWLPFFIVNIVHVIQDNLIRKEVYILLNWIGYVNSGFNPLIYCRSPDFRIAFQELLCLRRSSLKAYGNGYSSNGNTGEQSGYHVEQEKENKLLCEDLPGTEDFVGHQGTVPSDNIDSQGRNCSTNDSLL
Summary of the method: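 Assay format: CHO-ADRB2 cells, 18-20hr seeding at 37C/5% CO2, then compound plus 1nM isoproterenol agonist mix for 0.5hr RT. Homogeneous time-resolved fluorescence cAMP detection after 1hr, expressed as 665/615 nm ratio.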

[17] = molecular target: Beta-2 adrenergic receptor (Homo sapiens) (UniProt P07550); assay: Adrenergic beta2 receptor (ADRB2) small molecule agonists, cell-based qHTS assay (AID 1963593);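 further: CHO cells stably overexpressing human ADRB2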
Summary of the method: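 CHO cells stably over-expressing ADRB2 were plated overnight at 37C, then dosed with compounds plus a stimulation mix containing 100uM IBMX and 25uM Ro-20-1724 for 0.5hr at room temperature. cAMP was measured by HTRF competition, 1hr.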

[18] = molecular target: D(2) dopamine receptor (Homo sapiens) (UniProt P14416); assay: Dopamine D2 receptor (DRD2) small molecule antagonists, cell-based qHTS assay (AID 1963595; active means well fitted inhibition curve with a large enough effect in the signal ratio in the repeat runs, with a control signal flat; the % refers to the signal ratio)
D(2) dopamine receptor (Homo sapiens), sequence (P14416 whole entry, looked up): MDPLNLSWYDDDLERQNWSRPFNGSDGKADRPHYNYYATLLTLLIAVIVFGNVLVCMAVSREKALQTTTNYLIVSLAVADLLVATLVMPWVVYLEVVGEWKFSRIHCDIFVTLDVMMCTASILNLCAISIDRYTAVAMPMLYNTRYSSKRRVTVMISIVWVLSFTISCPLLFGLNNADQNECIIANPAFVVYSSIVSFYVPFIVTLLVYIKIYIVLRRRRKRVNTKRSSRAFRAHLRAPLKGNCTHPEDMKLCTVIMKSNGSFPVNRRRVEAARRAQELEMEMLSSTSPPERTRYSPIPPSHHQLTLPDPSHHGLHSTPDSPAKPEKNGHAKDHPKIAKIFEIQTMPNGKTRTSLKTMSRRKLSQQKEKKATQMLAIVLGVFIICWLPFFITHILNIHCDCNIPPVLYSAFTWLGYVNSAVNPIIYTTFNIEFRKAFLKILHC
Summary of the method: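 HTRF cAMP read-out at 665 and 620 nm emission (340 nm excitation). Antagonist mode: compounds were tested against 12 nM quinpirole in DRD2-HEK293 cells, with 200 nM NKH477 raising cAMP and 0.1 mM Ro20-1724 blocking its breakdown.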

[19] = p53 small molecule agonists, cell-based qHTS assay: qHTS cell viability counter screen (AID 1963581); further: nearly all actives have a fitted effect of over 45% in size
Summary of the method: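 qHTS counter screen: 16 h compound exposure at 37 C of p53RE-bla HCT-116 cells (4,000 per well, seeded 5 h prior), cell viability by ATP luminescence.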

[20] = molecular target: D(2) dopamine receptor (Homo sapiens) (UniProt P14416); assay: Dopamine D2 receptor (DRD2) small molecule agonists, cell-based qHTS assay (AID 1963594); further: nearly all actives have a fitted effect of over 35% in size
Summary of the method: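 HEK293 cells stably expressing DRD2 were cultured 24 h at 37 C, then given Ro20-1724 (0.1 mM final) and compounds for 10 min at room temperature. NKH477 (200nM) was then added for 30 min. cAMP was read by HTRF.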

For `CCCCCCCCCCCCOC(=O)c1ccc(O)cc1`, the Potency [1] was “inactive”, the Potency [2] was “inactive” and the outcome [3] was “inactive”. For the same molecule, the outcome [4] was “inactive”, the Potency [5] was “inactive” and the Potency [6] was “inactive”. The Potency [7] was “inactive”, the Potency [8] was “inactive” and the Potency [9] was “inactive”. The Potency [10] was “inactive”, the Potency [11] was “inactive” and the Potency [12] was “inactive”. For the same molecule, the Potency [13] was “inactive”, the Potency [14] was “inactive” and the Potency [15] was “inactive”. For the same molecule, the Potency [16] was “inactive”, the Potency [17] was “inactive” and the Potency [18] was “inactive”.
In the case of `OC[C@H](Cc1cccc(O)c1)[C@H](CO)Cc1cccc(O)c1`, the Potency [1] is reported as “inactive”, the Potency [2] is reported as “inactive” and the outcome [3] is reported as “inactive”. For the same molecule, the outcome [4] was “inactive”, the Potency [5] was “inactive” and the Potency [6] was “inactive”. For the same molecule, the Potency [19] was “inactive”, the Potency [9] was “inactive” and the Potency [10] was “inactive”. For the same molecule, the Potency [11] was “inactive”, the Potency [12] was “inactive” and the Potency [13] was “inactive”. For the same molecule, the Potency [14] was “inactive”, the Potency [16] was “inactive” and the Potency [20] was “inactive”. The Potency [18] was “inactive”.
With `CCCCCCCCCCOCC(O)CN` (configuration not stated) the Potency [1] was “inactive”, the Potency [2] was “inactive” and the outcome [3] was “inactive”. For the same molecule, the outcome [4] was “inactive”, the Potency [5] was “inactive” and the Potency [6] was “inactive”. The Potency [7] was “inactive”, the Potency [8] was “inactive” and the Potency [19] was “inactive”. The Potency [10] was 18.3 µM (active), the Potency [11] was 9.52 µM (active) and the Potency [12] was “inactive”. The Potency [13] was “inactive”, the Potency [20] was “inactive” and the Potency [18] was “inactive”.
For `CC(C)(C)C(=O)NCCCC(=O)O`, the Potency [1] was “inactive”, the Potency [2] was “inactive” and the outcome [3] was “inactive”. The outcome [4] was “inactive”, the Potency [5] was “inactive” and the Potency [8] was “inactive”. For the same molecule, the Potency [19] was “inactive”, the Potency [12] was “inactive” and the Potency [14] was “inactive”. For the same molecule, the Potency [15] was “inactive”, the Potency [16] was “inactive” and the Potency [17] was “inactive”. For the same molecule, the Potency [20] was “inactive” and the Potency [18] was “inactive”.
For `CCCCCCCCCCCC`, the Potency [1] was “inactive”, the Potency [2] was “inactive” and the outcome [3] was “inactive”. The outcome [4] was “inactive”, the Potency [5] was “inactive” and the Potency [6] was “inactive”. For the same molecule, the Potency [8] was “inactive”, the Potency [19] was “inactive” and the Potency [9] was “inactive”. For the same molecule, the Potency [10] was “inactive”, the Potency [11] was “inactive” and the Potency [12] was “inactive”. The Potency [13] was “inactive”, the Potency [14] was “inactive” and the Potency [20] was “inactive”. For the same molecule, the Potency [18] was “inactive”.
In the case of `NS(=O)(=O)c1cc2c(cc1Cl)NC(C(Cl)Cl)NS2(=O)=O` (configuration not stated), the Potency [1] is reported as “inactive”, the Potency [2] is reported as “inactive” and the outcome [3] is reported as “inactive”. For the same molecule, the outcome [4] was “inactive”, the Potency [5] was “inactive” and the Potency [6] was “inactive”. For the same molecule, the Potency [8] was “inactive”, the Potency [19] was “inactive” and the Potency [9] was “inactive”. The Potency [14] was “inactive”, the Potency [15] was “inactive” and the Potency [16] was “inactive”. For the same molecule, the Potency [20] was “inactive” and the Potency [18] was “inactive”.
With `CNCCC(Oc1ccccc1OC)c1ccccc1` (configuration not stated) the Potency [1] was “inactive”, the Potency [2] was “inactive” and the outcome [3] was “inactive”. For the same molecule, the outcome [4] was “inactive”, the Potency [5] was “inactive” and the Potency [6] was “inactive”. The Potency [8] was “inactive”, the Potency [11] was “inactive” and the Potency [12] was 16.3 µM (active). The Potency [13] was “inactive”, the Potency [14] was “inactive” and the Potency [15] was “inactive”. The Potency [20] was “inactive” and the Potency [18] was “inactive”.
In the case of `Cc1cc2c(s1)Nc1ccccc1N=C2N1CCN(C)CC1`, the Potency [1] is reported as “inactive”, the Potency [2] is reported as “inactive” and the outcome [3] is reported as “inactive”. The outcome [4] was “inactive”, the Potency [5] was “inactive” and the Potency [6] was “inactive”. The Potency [8] was “inactive”, the Potency [9] was “inactive” and the Potency [14] was “inactive”. The Potency [15] was “inactive”.
